Test results taken from PubChem BioAssay (NCI).
The panel holds about 83,000 compounds, 20% with a hit somewhere; the sample as a whole holds those more often.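 The endpoint reported here, percent growth, reads 100 for growth as untreated, 0 for no net growth and -100 for all cells dead.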 Active and inactive are the calls of the source. How the source made its calls: active means growth percent below 10; inactive means the rest.

Columns and labels:
Experiment in all cases: NCI-60 one-dose screen, 48 h (100 = growth as untreated, 0 = no growth, -100 = all killed)
[1] = system: NCI-H23 lung; conditions: 10 µM unless noted
[2] = system: NCI-H226 lung; conditions: 10 µM unless noted
[3] = system: NCI-H322M lung; conditions: 10 µM unless noted
[4] = system: HOP-62 NSCLC; conditions: 10 µM unless noted
[5] = system: HOP-92 NSCLC; conditions: 10 µM
[6] = system: NCI-H522 lung; conditions: 10 µM unless noted
[7] = system: A549/ATCC NSCLC; conditions: 10 µM unless noted
[8] = system: 786-0 renal; conditions: 10 µM unless noted
[9] = system: COLO 205 colon; conditions: 10 µM unless noted
[10] = system: DU-145 prostate; conditions: 10 µM unless noted
[11] = system: K-562 leukemia; conditions: 10 µM unless noted
[12] = system: MALME-3M melanoma; conditions: 10 µM unless noted
[13] = system: MDA-MB-231 breast; conditions: 10 µM unless noted
[14] = system: SF-268 CNS; conditions: 10 µM unless noted
[15] = system: SF-295 CNS; conditions: 10 µM unless noted
[16] = system: SF-539 CNS; conditions: 10 µM unless noted
[17] = system: UACC-257 melanoma; conditions: 10 µM unless noted
[18] = system: NCI-H460 lung; conditions: 10 µM unless noted
[19] = system: RXF 393 renal; conditions: 10 µM unless noted
[20] = system: M14 melanoma; conditions: 10 µM unless noted

Measured: growth

COc1cc(Cn2cc3c(c2)-c2onc(CN4CCCC4)c2CC3)cc(OC)c1OC
inactive: [1] 86% | [2] 88.4% | [3] 90.6% | [4] 92.8% | [5] 92.3% | [6] 84.2% | [7] 100% | [8] 99.4% | [9] 109% | [10] 75.6% | [11] 59.9% | [12] 66.5% | [13] 91.3% | [14] 91.4% | [15] 85.8% | [16] 92.7% | [17] 97.1%

C#C[C@]1(O)CC[C@H]2[C@@H]3CC=C4c5sc(-c6ccc(C)cc6)nc5CC[C@]4(C)[C@H]3CC[C@@]21C
active: [18] -0.692% | [8] -52.5% | [11] 6.37% | [13] 4.97% | [19] -68.1% | [14] 7.62% | [15] -66.5% | [16] -47.7% | [17] -17.9% | [20] -49.9%
inactive: [1] 46.4% | [2] 99.3% | [3] 33% | [4] 23.2% | [6] 27.6% | [7] 38.3% | [10] 39.8%

N=c1c2cc(-c3ccccc3)oc2ncn1/N=C/c1ccc(Cl)cc1
inactive: [1] 97.8% | [2] 71% | [3] 90.9% | [4] 82.6% | [5] 105% | [6] 91.6% | [7] 41.7% | [8] 85.5% | [9] 89.2% | [10] 38.8% | [11] 78.7% | [12] 38.5% | [13] 96.3% | [14] 76.3% | [15] 93.1% | [16] 82.7% | [17] 95.1%

COc1ccc([C@H]2c3[nH]c4ccccc4c3C[C@H]3C(=O)N(C4CCN(Cc5c(Cl)cccc5Cl)CC4)CC(=O)N23)c(OC)c1
inactive: [1] 98% | [2] 92.9% | [3] 94.5% | [4] 93.2% | [5] 79.4% | [6] 87.2% | [7] 91.1% | [8] 101% | [9] 109% | [10] 110% | [11] 92.7% | [12] 90.6% | [13] 93% | [14] 85.6% | [15] 106% | [16] 101% | [17] 116%

CCNC(=O)N1CCc2cc(OC)c(OCCc3ccc(OC)cc3)cc2C1c1ccc([N+](=O)[O-])cc1C (stereo not drawn)
active: [18] 2.37% | [6] -8.41% | [19] -9.58% | [16] 9.83%
inactive: [1] 21.2% | [2] 38% | [3] 45.4% | [4] 25.9% | [7] 11.7% | [8] 18.2% | [10] 20.7% | [11] 13.7% | [12] 63.8% | [13] 17.7% | [14] 32% | [15] 10.8% | [17] 46.6% | [20] 23.4%

CCN(CC)c1cn(-c2ccc(S(N)(=O)=O)cc2)nn1
inactive: [1] 109% | [2] 109% | [3] 110% | [4] 112% | [5] 99% | [6] 92.9% | [7] 105% | [8] 106% | [9] 109% | [10] 105% | [11] 91.6% | [12] 103% | [13] 102% | [19] 114% | [14] 101% | [15] 101% | [16] 99.6% | [17] 99.7%

CCCn1cnc2c(c1=N)C(c1ccc(OC)cc1)c1sc3c(CC)cccc3c1O2 (stereo not drawn)
inactive: [1] 18.9% | [2] 57% | [3] 37.6% | [4] 38.8% | [18] 10.1% | [8] 32.3% | [9] 13.9% | [10] 16.7% | [11] 13.1% | [12] 53.5% | [13] 29.1% | [14] 45.1% | [17] 81.9%
active: [6] -14.3% | [19] -13.3% | [15] -18.1% | [16] -22% | [20] 2.9%

CC(=O)N(C)C1CCc2c(sc(NC(=O)c3ccc(C(C)(C)C)cc3)c2C(N)=O)C1 (stereo not drawn)
inactive: [1] 85.3% | [2] 47.3% | [3] 78.7% | [4] 34.7% | [18] 10.8% | [6] 70.4% | [8] 90.9% | [9] 103% | [10] 58.9% | [11] 62.3% | [13] 75.5% | [19] 96.2% | [14] 99% | [15] 43.8% | [16] 79.7% | [17] 86.9% | [20] 75.5%

Cc1nc2ncc(-c3ccc4ncnc(NCc5ccccc5)c4c3)cc2[nH]1
inactive: [1] 67.6% | [2] 64.6% | [3] 65.7% | [4] 38.9% | [18] 89.2% | [7] 77.5% | [8] 48.3% | [9] 84.4% | [10] 27.4% | [11] 84.2% | [12] 63.4% | [13] 24.4% | [14] 37.6% | [15] 61.5% | [16] 60.6% | [17] 75.7% | [20] 81.4%
active: [19] -18.1%

O=C(CN1CCN(c2cc(=O)n(-c3ccccc3)c3ccccc23)CC1)Nc1ccc(F)cc1
inactive: [1] 57.5% | [2] 63.6% | [3] 83.6% | [4] 83% | [18] 71.1% | [6] 66.1% | [7] 74.7% | [8] 81.9% | [10] 68.5% | [11] 37.3% | [13] 63% | [19] 71.9% | [14] 69.2% | [15] 71.8% | [16] 76.6% | [17] 49.7% | [20] 75.7%

COc1cc2oc(-c3cccc(NC(=O)c4cc(N)ccc4Cl)c3)cc(=O)c2c(OC)c1OC
inactive: [1] 102% | [2] 97.1% | [3] 105% | [4] 111% | [18] 104% | [6] 101% | [7] 103% | [8] 85.2% | [10] 99.7% | [11] 83.7% | [12] 100% | [13] 87.8% | [14] 98.2% | [15] 91.4% | [16] 94.8% | [17] 127%

CC1(C)CC[C@]2(C(=O)N3CCOCC3)CC[C@]3(C)C(=CC[C@@H]4[C@@]5(C)C/C(=C/c6ccco6)C(=O)C(C)(C)[C@@H]5CC[C@]43C)[C@@H]2C1
inactive: [1] 86.6% | [2] 69% | [3] 102% | [4] 87% | [18] 98.5% | [7] 87.8% | [8] 79.5% | [9] 108% | [10] 73.2% | [11] 64.2% | [12] 97.4% | [13] 85.5% | [14] 63.1% | [15] 95.3% | [16] 86.5% | [17] 94.5% | [20] 101%
active: [19] -3.24%

CCCCNNC(=O)c1ccc(-c2cccc(F)c2F)cc1
active: [5] -3.72% | [6] 4.69% | [9] 4.96% | [12] 9.92% | [19] -34%
inactive: [1] 38.1% | [2] 39.5% | [3] 42.4% | [4] 28.5% | [7] 34.2% | [8] 50.8% | [10] 28.9% | [11] 21.8% | [13] 51.3% | [14] 55.6% | [15] 28.2% | [16] 40.8% | [17] 23.5%

COc1ccccc1-n1cc(C#N)c(N)c1C(=O)c1ccc(Cl)cc1
inactive: [1] 90.8% | [2] 97.7% | [3] 103% | [4] 87.7% | [5] 101% | [6] 22.4% | [7] 94.6% | [8] 104% | [9] 86.8% | [10] 93.8% | [11] 20.8% | [12] 59.5% | [13] 68.2% | [14] 85.2% | [15] 78.8% | [16] 91.8% | [17] 87.5%

CCCn1cnc2c(c1=N)C(c1ccc(F)cc1)c1sc3c(C)cccc3c1O2 (stereo not drawn)
active: [2] 8.74% | [18] 8.38% | [11] 5.29% | [19] -39% | [15] -0.689% | [16] -27.1% | [20] 9.53%
inactive: [1] 25.7% | [3] 49.9% | [4] 32% | [7] 35.6% | [8] 23.5% | [9] 52.2% | [10] 27.5% | [12] 47.1% | [13] 53% | [14] 53.8% | [17] 70.8%

COc1ccc(NC(=O)Nc2ccc3c(ccn3C(=O)c3cccc(F)c3)c2)cc1
inactive: [1] 72.5% | [2] 69.2% | [3] 95.1% | [4] 91% | [5] 71.6% | [6] 78.6% | [7] 53.9% | [8] 58.2% | [9] 104% | [10] 84.5% | [11] 86.1% | [12] 34.2% | [13] 78.6% | [14] 85.3% | [15] 90.4% | [16] 52% | [17] 84.2%
